Data from PubChem BioAssay.
Unmarked numbers belong to inactive results. Active and inactive are the calls of the source. No rule for the calls is given here.

Each compound was assayed on Aerobactin synthetase IucA (Klebsiella pneumoniae, hypervirulent) (assay: biochemical IucA inhibition screen of LOPAC library by absorbance (AID 1346212;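 also: 100% = no compound wells and 0% = no enzyme wells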)). Settings: IucA enzyme assay, absorbance (OD) readout; active compounds read low;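 tested at 8 µM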.
With `Brc1c(Br)c(Br)c2[nH]cnc2c1Br` the remaining activity was 110%. In the case of `C[C@H]1C[C@H]2[C@@H]3CCC4=CC(=O)C=C[C@]4(C)[C@@]3(Cl)[C@@H](O)C[C@]2(C)[C@@]1(O)C(=O)CO`, the remaining activity is reported as 107%. With `C=C(C)C1CC=C(C(=O)O)CC1` (stereo not given) the remaining activity was 82.4%. In the case of `CCN(CC)CC#CCOC(=O)C(O)(c1ccccc1)C1CCCCC1` (stereo not given), the remaining activity is reported as 118%. Work on `Oc1ccc(C2CNCc3sccc32)cc1O` (stereo not given) yielded a remaining activity of 99.3%. `CC1=C(C(=O)O)N2C(=O)[C@@H](NC(=O)[C@H](N)c3ccccc3)[C@H]2SC1` was tested, and the remaining activity was 118%. In the case of `OC(CN1CCC(Cc2ccc(F)cc2)CC1)c1ccc(Cl)cc1` (stereo not given), the remaining activity is reported as 99.6%. `COc1ccccc1N1CCN(CCCNc2cc(=O)n(C)c(=O)n2C)CC1` was tested, and the remaining activity was 97%. Compound `COCc1nc2c([nH]1)c(=O)n(C)c(=O)n2CC(C)C` has a remaining activity of 112%. Compound `Nc1nc2[nH]c(=O)cnc2c(=O)[nH]1` has a remaining activity of 89%. In the case of `N[C@H](C(=O)O)[C@H]1C[C@@H]1C(=O)O`, the remaining activity is reported as 93.8%. With `OC(CN1CCN(c2cccc(Cl)c2)CC1)C(c1ccccc1)c1ccccc1` (stereo not given) the remaining activity was 114%. `CC(=O)[C@H]1CC[C@H]2[C@@H]3CCC4=CC(=O)CC[C@]4(C)[C@H]3CC[C@]12C` showed a remaining activity of 123%. `OC[C@H]1NC[C@@H](O)[C@@H]1O` was tested, and the remaining activity was 102%. `CCCC(=O)NCCc1c2n(c3ccc(OC)cc13)CCCc1ccccc1-2` was tested, and the remaining activity was 116%. In the case of `N[C@@H](Cc1c[nH]c2ccccc12)C(=O)O`, the remaining activity is reported as 91.3%. Compound `COc1ccccc1N1CCN(CCN(C(=O)C2CCCCC2)c2ccccn2)CC1` has a remaining activity of 119%. Compound `C[C@@H](N)C1CCC(C(=O)Nc2ccncc2)CC1` (stereo not given in full) has a remaining activity of 107%. For `C[C@]12CCC(=O)C=C1CC[C@@H]1[C@@H]2[C@@H](O)C[C@@]2(C)[C@H]1CC[C@]2(O)C(=O)CO`, the remaining activity was 104%. `CO[C@@]1(NC(=O)CSCC#N)C(=O)N2C(C(=O)O)=C(CSc3nnnn3C)CS[C@@H]21` showed a remaining activity of 118%. For `C[C@H](NCCc1ccc(O)cc1)[C@H](O)c1ccc(O)cc1`, the remaining activity was 94.5%. For `O=c1c2ccccc2[nH]c(=S)n1CCN1CCC(=C(c2ccc(F)cc2)c2ccc(F)cc2)CC1`, the remaining activity was 119%. `Cc1cccc(C)c1NC(=O)C[N+](C)(C)C` gave a remaining activity of 116%. With `N[C@@H](CS(=O)O)C(=O)O` the remaining activity was 115%. Compound `N#CC(=C(/N)Sc1ccccc1N)/C(C#N)=C(\N)Sc1ccccc1N` has a remaining activity of 104%. Work on `N=c1c[n+](N2CCOCC2)[n-]o1` yielded a remaining activity of 108%. For `OC[C@H]1O[C@H]([S-])[C@H](O)[C@@H](O)[C@@H]1O.[Au+]`, the remaining activity was 66.7% (active). `Nn1nnc2ccccc21` gave a remaining activity of 115%. `O=C1NC(=O)c2cc(Nc3ccccc3)c(Nc3ccccc3)cc21` was tested, and the remaining activity was 113%. `COc1ccc(CCN(C)CCc2ccc(OC)c(OC)c2)cc1OC` showed a remaining activity of 122%. `Nc1ccc(-c2ccc3ccccc3n2)cc1` showed a remaining activity of 107%. Work on `COc1ccccc1N1CCN(CCCNc2c(C)c(=O)n(C)c(=O)n2C)CC1` yielded a remaining activity of 96.4%. `CCCCCCCCCCCCCCCCCC(=O)NCC(COP(=O)([O-])OCC[N+](C)(C)C)OCC` (stereo not given) gave a remaining activity of 97.5%. With `Nc1ccc(N2C(=O)c3ccccc3C2=O)c(Cl)c1` the remaining activity was 105%. Compound `Cc1cn([C@H]2C=C[C@@H](CO)O2)c(=O)[nH]c1=O` has a remaining activity of 106%. `CNC(=O)[C@H]1O[C@@H](n2cnc3c(NCc4ccc(N)cc4)ncnc32)[C@H](O)[C@@H]1O` was tested, and the remaining activity was 119%. Work on `N#C/C(=C\c1ccc(O)c(O)c1)C(=O)NCc1ccccc1` yielded a remaining activity of 101%. `CCN1CCC[C@H]1CNC(=O)c1c(O)c(Cl)cc(Cl)c1OC` gave a remaining activity of 98.9%. `O=c1[nH]c2ccccc2c2ccccc12` was tested, and the remaining activity was 97.7%. `N[C@@H](CCC(=O)N[C@@H](CSN=O)C(=O)NCC(=O)O)C(=O)O` was tested, and the remaining activity was 119%.
